According to PubChem BioAssay:
Calls of active or inactive are those of the source.

How the values were obtained:
Albumin (Bos taurus) = Albumin (Bos taurus) (UniProt P02769); test: compounds binding labelled BSA control protein – biochemical, small-molecule microarray, Alexa647 label, 635/667 nm fluorescence, artefact control for SMM control protein annotation, profiling panel (AID 1118); settings: BSA-A647 binding, fluorescence 635 nm, higher = more signal;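 note: score merges 667 nm emission intensity and signal-to-noise per printed compound spot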
[1] = probe aXIP binding to arrayed compounds – biochemical, NeuroSMM set, 635/667 nm fluorescence, primary screen (AID 1119); settings: small-molecule microarray, higher = more signal, called active from +8 up or from −8 down;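 note: probe is the protein aXip251-270 applied at 1 µg/mL to compound-printed slides; binding of probe to printed compounds measured as 667 nm fluorescence plus signal to noise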
[2] = probe aNOTCH3 binding on compound microarray – biochemical, small-molecule microarray, 635/667 nm fluorescence, primary screen (AID 1120); settings: higher = more signal;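 note: probe is a biotin-tagged antibody raised against NOTCH3 rather than NOTCH3 protein; score merges spot fluorescence near 667 nm with spot signal to noise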
[3] = probe aNOTCH2 binding on compound microarray – biochemical, small-molecule microarray, 635/667 nm fluorescence, primary screen (AID 1121); settings: higher = more signal;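 note: score merges feature fluorescence read at 667 nm with its signal to noise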
[4] = target: Carbonic anhydrase 2 (Homo sapiens) (UniProt P00918); test: compounds binding carbonic anhydrase 2 – biochemical, small-molecule microarray, Alexa647-labelled CAII, profiling panel (AID 1122); settings: CAII-A647 binding fluorescence, higher = more signal
[5] = COS7 lysate on small-molecule microarray, probe aHis, 635 nm (AID 1123); settings: COS7 cell lysate, fluorescence, higher = more signal;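 note: z-score combines 667nm fluorescence intensity with signal-to-noise per printed compound spot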
[6] = probe aLAP1 signal on lysate-treated microarray – cell lysate, small-molecule microarray, COS7 lysate, primary screen (AID 1124); settings: probe aLAP1, fluorescence, higher = more signal;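 note: lysate comes from COS7 cells expressing LAP1 and is applied at 0.3 µg/mL; score merges spot fluorescence near 667 nm with signal-to-noise over triplicate slides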
Sam68 (KHDRBS1) = test: compounds binding KHDRBS1 protein – biochemical, small-molecule microarray, 635 nm fluorescence, primary screen (AID 1125); settings: higher = more signal;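 note: score merges 667 nm channel intensity with signal to noise over triplicate slides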
[7] = system: Chordin-like protein 2 (CHRDL2); test: compounds binding chordin-like 2 – biochemical, small-molecule microarray, 635 nm fluorescence, primary screen (AID 1126); settings: fluorescence 635 nm, higher = more signal;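 note: printed compound slides probed with Chrdl2 protein at 4 µg/mL for 1 h at 4 C; score merges 667 nm emission intensity with signal to noise over three replicate slides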
[8] = target: Concanavalin-A (Canavalia ensiformis) (UniProt P02866); test: compounds binding concanavalin A lectin – biochemical, small-molecule microarray, Alexa647 label, 635 nm, artefact control for SMM control protein annotation, primary screen (AID 1127); settings: ConA-A647 binding fluorescence, higher = more signal;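 note: z combines 667 nm emission intensity with signal-to-noise across three replicate slides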
[9] = compounds binding Alexa647 anti-His antibody – biochemical, small-molecule microarray, 635 nm fluorescence, artefact control for SMM control protein annotation, primary screen (AID 1128); settings: higher = more signal;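 note: score merges feature fluorescence with signal-to-noise for each printed compound spot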
[10] = system: Human papillomavirus type 1a E7 protein (residues 1-88); test: HPV1a E7 small-molecule binders, primary screen, biochemical, small-molecule microarray, residues 1-88, 635 nm (AID 1129); settings: small-molecule microarray binding, fluorescence 635 nm; higher = more signal
[11] = target: Focal adhesion kinase 1 (Homo sapiens) (UniProt Q05397); test: PTK2 protein binding on printed compound slides – biochemical, small-molecule microarray, 635/667 nm fluorescence, BSA, DTT, primary screen (AID 1130); settings: 635 nm fluorescence, higher = more signal;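 note: composite of spot emission at 667 nm and signal to noise over triplicate slides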
[12] = system: Fibrinogen (Alexa647-labelled); test: Alexa647-fibrinogen binding to printed small molecules – biochemical, small-molecule microarray, 635/667 nm fluorescence, artefact control for SMM control-protein annotation, profiling panel (AID 1131); settings: fibrinogen-A647 binding fluorescence, higher = more signal;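 note: z-score merges 667 nm fluorescence with per-spot signal-to-noise over triplicate slides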
[13] = target: Follistatin (Homo sapiens) (UniProt P19883); test: FST protein binding to printed compounds – biochemical, small-molecule microarray, 635/667 nm fluorescence, primary screen (AID 1132); settings: 635 nm fluorescence, higher = more signal
[14] = target: Fibroblast growth factor 2 (Homo sapiens) (UniProt P09038); test: basic fibroblast growth factor binding to printed compounds – biochemical, small-molecule microarray, 635/667 nm fluorescence, primary screen (AID 1133); settings: FGF2, fluorescence 635/667, higher = more signal
[15] = JC-1 mitochondrial potential readout, lung cancer cells – cell-based, A549, JC-1 fluorescence, basal, 24 h, 100 nL, profiling panel (AID 1138); settings: higher = more signal;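 note: A549 lung adenocarcinoma cells under basal conditions with no added stimulus; test concentration not given here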
Lefty1 = Lefty1 protein binding to printed compounds – biochemical, small-molecule microarray, 635/667 nm fluorescence, primary screen (AID 1139); settings: fluorescence 635/667, higher = more signal
[16] = system: wheat germ agglutinin (Triticum aestivum), Alexa647-labelled; test: Alexa647-WGA lectin binding to printed small molecules – biochemical, small-molecule microarray, 635/667 nm fluorescence, artefact control for SMM control-protein annotation, profiling panel (AID 1140); settings: WGA-A647 binding, 635 nm fluorescence, higher = more signal;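 note: score merges 667 nm feature emission with signal to noise over triplicate slides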
[17] = target: Luciferin 4-monooxygenase (Photinus pyralis) (UniProt P08659); test: inhibition of purified Photinus pyralis luciferase – biochemical, luminescence, purified enzyme, 2006 set, primary screen (AID 1141); settings: purified firefly luciferase, SteadyGlo luminescence, 30 min; higher = more signal, called active from +8 up or from −8 down;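 note: cell-free assay with purified firefly luciferase at 100 ng per well in PBS; test concentration not given here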
Chain of Luciferin 4-monooxygenase (Photinus pyralis) (P08659 whole entry, looked up): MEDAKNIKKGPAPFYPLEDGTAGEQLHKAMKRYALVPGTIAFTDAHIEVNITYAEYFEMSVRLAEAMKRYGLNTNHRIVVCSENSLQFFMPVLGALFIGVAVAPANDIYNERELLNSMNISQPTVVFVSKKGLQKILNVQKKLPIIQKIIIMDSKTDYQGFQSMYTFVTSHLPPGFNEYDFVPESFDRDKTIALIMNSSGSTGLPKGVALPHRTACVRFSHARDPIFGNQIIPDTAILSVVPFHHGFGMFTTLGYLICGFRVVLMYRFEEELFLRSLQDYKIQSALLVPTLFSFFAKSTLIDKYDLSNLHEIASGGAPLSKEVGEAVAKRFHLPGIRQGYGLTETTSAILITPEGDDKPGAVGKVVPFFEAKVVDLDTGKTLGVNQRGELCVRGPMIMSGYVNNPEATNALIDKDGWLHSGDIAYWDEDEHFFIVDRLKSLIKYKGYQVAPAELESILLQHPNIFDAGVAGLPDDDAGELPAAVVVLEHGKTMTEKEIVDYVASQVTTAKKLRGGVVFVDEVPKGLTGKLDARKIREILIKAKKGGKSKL

Chain of Focal adhesion kinase 1 (Homo sapiens) (Q05397 whole entry, looked up): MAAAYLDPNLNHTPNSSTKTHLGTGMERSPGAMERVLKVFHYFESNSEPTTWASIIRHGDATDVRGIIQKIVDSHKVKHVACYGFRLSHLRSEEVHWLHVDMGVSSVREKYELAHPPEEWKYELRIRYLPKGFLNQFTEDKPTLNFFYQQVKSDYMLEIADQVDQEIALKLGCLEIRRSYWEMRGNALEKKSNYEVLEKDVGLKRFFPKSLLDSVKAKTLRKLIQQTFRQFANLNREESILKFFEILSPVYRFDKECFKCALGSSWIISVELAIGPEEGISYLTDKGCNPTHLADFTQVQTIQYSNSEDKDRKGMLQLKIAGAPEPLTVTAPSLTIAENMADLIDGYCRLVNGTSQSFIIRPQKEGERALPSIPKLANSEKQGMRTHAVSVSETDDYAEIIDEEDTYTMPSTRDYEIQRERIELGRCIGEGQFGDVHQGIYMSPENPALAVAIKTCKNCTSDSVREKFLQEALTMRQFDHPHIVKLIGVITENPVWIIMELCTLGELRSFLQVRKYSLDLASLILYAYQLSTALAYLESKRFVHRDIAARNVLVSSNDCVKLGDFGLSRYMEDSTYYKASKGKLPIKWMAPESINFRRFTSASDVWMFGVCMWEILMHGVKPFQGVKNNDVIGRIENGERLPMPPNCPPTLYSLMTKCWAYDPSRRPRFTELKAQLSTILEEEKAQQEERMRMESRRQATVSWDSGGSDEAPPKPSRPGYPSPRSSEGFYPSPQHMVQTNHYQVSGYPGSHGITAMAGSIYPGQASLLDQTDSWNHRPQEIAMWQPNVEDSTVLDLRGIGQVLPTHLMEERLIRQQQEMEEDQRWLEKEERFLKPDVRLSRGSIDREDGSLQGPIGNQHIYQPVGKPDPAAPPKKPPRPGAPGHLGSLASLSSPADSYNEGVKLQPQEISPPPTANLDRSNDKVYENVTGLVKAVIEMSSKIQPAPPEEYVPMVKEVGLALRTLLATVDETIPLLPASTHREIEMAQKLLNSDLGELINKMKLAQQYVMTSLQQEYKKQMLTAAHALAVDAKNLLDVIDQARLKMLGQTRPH
Chain of Follistatin (Homo sapiens) (P19883 whole entry, looked up): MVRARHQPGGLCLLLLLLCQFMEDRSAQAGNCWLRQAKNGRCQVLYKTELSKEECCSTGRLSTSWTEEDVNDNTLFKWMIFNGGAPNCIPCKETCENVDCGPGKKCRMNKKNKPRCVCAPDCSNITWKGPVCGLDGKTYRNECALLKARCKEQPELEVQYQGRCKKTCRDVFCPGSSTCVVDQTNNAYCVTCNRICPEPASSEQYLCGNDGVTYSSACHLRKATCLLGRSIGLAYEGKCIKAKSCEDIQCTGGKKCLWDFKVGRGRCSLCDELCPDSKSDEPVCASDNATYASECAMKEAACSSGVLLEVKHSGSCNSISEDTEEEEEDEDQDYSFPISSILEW
Chain of Albumin (Bos taurus) (P02769 whole entry, looked up): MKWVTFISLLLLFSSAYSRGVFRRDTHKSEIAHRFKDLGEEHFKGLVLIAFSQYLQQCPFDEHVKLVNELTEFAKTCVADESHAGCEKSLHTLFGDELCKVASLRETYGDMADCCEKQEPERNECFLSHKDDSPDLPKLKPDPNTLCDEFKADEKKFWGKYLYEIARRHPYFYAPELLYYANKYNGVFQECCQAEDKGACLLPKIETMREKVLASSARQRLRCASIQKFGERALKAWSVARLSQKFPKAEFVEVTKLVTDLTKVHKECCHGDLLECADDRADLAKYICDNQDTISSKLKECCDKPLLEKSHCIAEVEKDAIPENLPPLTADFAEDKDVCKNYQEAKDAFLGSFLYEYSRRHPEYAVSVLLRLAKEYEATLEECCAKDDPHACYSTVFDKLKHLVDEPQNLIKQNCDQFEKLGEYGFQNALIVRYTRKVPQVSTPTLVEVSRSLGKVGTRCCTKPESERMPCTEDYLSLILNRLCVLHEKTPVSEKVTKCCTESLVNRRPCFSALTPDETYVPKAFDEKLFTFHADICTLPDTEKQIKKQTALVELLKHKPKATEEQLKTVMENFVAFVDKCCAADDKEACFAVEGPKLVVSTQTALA
Chain of Fibroblast growth factor 2 (Homo sapiens) (P09038 whole entry, looked up): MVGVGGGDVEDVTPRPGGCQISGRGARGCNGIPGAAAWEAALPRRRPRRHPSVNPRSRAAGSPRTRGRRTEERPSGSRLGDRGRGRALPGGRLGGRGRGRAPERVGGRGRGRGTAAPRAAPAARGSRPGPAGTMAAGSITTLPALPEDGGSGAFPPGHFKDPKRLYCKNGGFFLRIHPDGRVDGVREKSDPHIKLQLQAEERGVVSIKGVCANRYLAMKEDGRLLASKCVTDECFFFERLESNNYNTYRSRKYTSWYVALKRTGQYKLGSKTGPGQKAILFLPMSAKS
Chain of Concanavalin-A (Canavalia ensiformis) (P02866 whole entry, looked up): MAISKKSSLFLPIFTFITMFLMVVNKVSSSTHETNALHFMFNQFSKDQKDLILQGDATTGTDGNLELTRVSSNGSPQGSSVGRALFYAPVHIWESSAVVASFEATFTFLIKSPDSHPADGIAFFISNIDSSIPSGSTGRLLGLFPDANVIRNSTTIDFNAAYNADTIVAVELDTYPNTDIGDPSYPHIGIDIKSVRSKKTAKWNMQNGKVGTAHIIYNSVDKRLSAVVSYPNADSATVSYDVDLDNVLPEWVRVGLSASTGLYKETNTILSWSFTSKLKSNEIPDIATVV

| SMILES | composite z-score (Albumin (Bos taurus)) | composite Z-score [1] | composite z-score [2] | composite z-score [3] | composite z-score [4] | composite z-score [5] | composite z-score [6] | composite z-score (Sam68 (KHDRBS1)) | composite z-score [7] | composite z-score [8] | composite z-score [9] | composite z-score [10] | composite z-score [11] | composite z-score [12] | composite z-score [13] | composite z-score [14] | z-score [15] | composite z-score (Lefty1) | composite z-score [16] | z-score [17] |
| --- | --- | --- | --- | --- | --- | --- | --- | --- | --- | --- | --- | --- | --- | --- | --- | --- | --- | --- | --- | --- |
| NC(=O)NCC#Cc1ccc2c(c1)[C@]1(C(=O)N2)[C@H](C(N)=O)[C@H]2C(=O)O[C@H](c3ccccc3)[C@H](c3ccccc3)N2[C@@H]1c1ccc(O)cc1 | -0.0636 | 1.42 (inactive) | 0.286 | 0.668 | 0.688 | 3.15 | 0.505 | 0.652 | -0.034 | -0.279 | -0.407 | -0.655 | -0.209 | 0.513 | 0.336 | 0.383 | -1.27 | -1.01 | 0.623 | -0.192 (inactive) |
| COCCOC(=O)N1C(=O)[C@@]2(c3cc(C#CC4(O)CCCCCC4)ccc31)[C@H](c1ccc(OCCO)cc1)N1[C@H](c3ccccc3)[C@H](c3ccccc3)OC(=O)[C@H]1[C@@H]2C(=O)N1CCN(c2ncccn2)CC1 | 0.716 | -0.232 (inactive) | 0.0026 | -0.146 | 0.497 | 1.46 | -0.163 | 1.3 | 0.34 | 1.13 | 1.39 | 1.21 | 0.333 | 0.956 | 1.03 | 0.758 | -1.1 | 0.651 | 0.458 | -0.606 (inactive) |
| CC(=O)NCCCC[C@@H]1NC(=O)[C@H]2C[C@@H](C(=O)NCCCCCCNC(=O)CS)[C@@H](c3ccc(O)cc3)N2C1=O | -1.4 | 0.239 (inactive) | -0.216 | -0.185 | 0.727 | 2.68 | 0.0073 | 0.0719 | -0.205 | -0.366 | 2.48 | 0.432 | 0.458 | -0.397 | -0.409 | 0.141 | -1.08 | -0.712 | 0.485 | -0.644 (inactive) |
| CNS(=O)(=O)c1ccc(C)cc1 | -0.189 | 0.348 (inactive) | -0.185 | -0.0761 | -0.0894 | 0.284 | 0.291 | 0.667 | 1.07 | 0.613 | -0.0728 | 0.668 | -0.163 | -0.212 | 0.884 | 0.917 | 1.55 | 0.39 | 0.0044 | -1.2 (inactive) |
| CCOC(=O)C1=CC[C@@H](c2ccccc2)N(S(=O)(=O)c2ccc(C)cc2)[C@H]1c1ccccc1C | 0.767 | -0.663 (inactive) | 0.183 | 0.103 | 0.743 | 0.838 | 0.201 | 0.841 | -0.0352 | 0.705 | 0.109 | 0.893 | 0.0769 | 0.394 | 0.74 | 0.545 | 1.86 | 0.384 | 0.406 | 2.49 (inactive) |
| C=CCOC(=O)[C@H]1[C@@H]2C(=O)O[C@@H](c3ccccc3)[C@@H](c3ccccc3)N2[C@@H](c2ccc(OCCOC(=O)[C@@H]3C[C@@H]4C(=O)N[C@@H](CCCCNC(C)=O)C(=O)N4[C@@H]3c3ccc(O)cc3)cc2)[C@]12C(=O)Nc1ccccc12 | -0.729 | 0.282 (inactive) | 0.173 | -0.0291 | 0.638 | 1.94 | 0.21 | 1.3 | 1 | 1.2 | 3.17 | 1.22 | 1.14 | 0.76 | 1.25 | 1.49 | -1.55 | 1.23 | 0.8 | -0.907 (inactive) |
| COC(=O)[C@@]1(Cc2ccc(F)cc2)[C@H]2c3cc(C(=O)N(C)C)n(Cc4cc(F)c(F)c(F)c4)c3C[C@H]2CN1C(=O)c1ccccc1 | 0.935 | 0.0144 (inactive) | 0.672 | 0.214 | 0.613 | 2.37 | 0.351 | 1.13 | -0.0618 | 1.13 | 1.13 | 1.21 | 0.538 | 0.711 | 1.02 | -0.0402 | 0.918 | -0.788 | 0.704 | 2.37 (inactive) |
| COC(=O)[C@@]1(Cc2ccc(OC)cc2)[C@H]2c3cc(C(=O)N4CCCC4)n(Cc4ccc(O)c(OC)c4)c3C[C@H]2CN1C(=O)c1ccccc1 | 1.06 | 1.64 (inactive) | 1.18 | 0.437 | 0.845 | 3.32 | 1.09 | 0.535 | 0.114 | 0.988 | 2.89 | 0.926 | 0.264 | 0.724 | 0.379 | -0.1 | 1.44 | -0.304 | 1.11 | 1.62 (inactive) |
| C=CC[C@@]12N=C(c3ccc(OCCCO)cc3)O[C@@H]1c1ccccc1N(C)C2=O | -0.16 | -0.419 (inactive) | 0.0637 | -0.0374 | 0.655 | 2.67 | 0.319 | 1.22 | 0.718 | 0.838 | 2.16 | 1.23 | 0.338 | 0.363 | 1.52 | 1.62 | 1.26 | 0.283 | 0.65 | -4.19 (inactive) |
| O=C1N(Cc2ccccc2)c2ccccc2[C@@H]2OC(c3ccc(OCCCO)cc3)=N[C@]12CCS(=O)(=O)c1ccccc1 | 0.272 | 1.29 (inactive) | 0.147 | -0.0079 | 0.626 | 2.52 | -0.276 | 0.895 | 0.0187 | 1.14 | 0.218 | 1.2 | 0.564 | 0.92 | 1.15 | 0.311 | -0.311 | 0.0829 | 1.19 | -1.45 (inactive) |
